Pf Dd2 inh: blocks in vitro growth of P. falciparum Dd2; P. falciparum Dd2 growth, SYBR Green, 72 h; Potency, µM (highest dose often 28.9 µM), for the others: at the top dose activity, negative = inhibition, usual class: inhibitors; 120,000 tested, 4.3% active; active = well fitted inhibition curve with a large enough effect;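 also: plate controls were DMSO vehicle for no effect and reference drug for full effect; nearly all actives have a fitted effect of over 65% in size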
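Infected erythrocytes (Dd2, 0.3% parasitemia, 2.5% hematocrit final) are added to compound in RPMI-1640/Albumax II medium, grown 72 h at 37C in low oxygen, then lysed with saponin/Triton-X containing SYBR Green and read by fluorescence.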
* = called active by the depositor; i = inactive; [ ] = remark or other dose. Many of the other results were omitted from the sample, so hits are more common in it than they were. Potency is read from the fitted curve at half-maximal effect.

SMILES	Pf Dd2 inh
COC(=O)c1cccc(NC(=S)N[C@H]2CO[C@H]3[C@@H]2OC[C@H]3OC(=O)Nc2cccc(C(F)(F)F)c2)c1	-9.7%
COc1ccc(CN2Cc3cc(NC(=O)Cc4cccs4)ccc3OC(C)C2=O)cc1 (stereo not given)	-4.9%
Cc1cc(F)ccc1CN1CCC(CO)(CN2CCCC2)CC1	i
COc1ccc(-c2nc3c(c(-c4ccccc4)n2)CN(C(=O)c2cccc(Cl)c2)CC3)cc1	i
O=C(NCc1ccc(F)cc1)c1ccc(Nc2nc3ccccc3n3nnnc23)cc1	-21.2%
O=C1CCN(S(=O)(=O)c2ccccc2)CCCN(C(=O)NCc2ccccc2)CCN1	1.6%
C(Cc1noc(C2CNC2)n1)OCC1CC1	5.01µM*
CC1=C[C@@H](CNC(=O)CC(C)(C)CC(=O)O)[C@H](C(C)C)C[C@H]1Cc1nc2ccc(F)cc2[nH]1	i
Cc1ccc(CN2CCn3c(nnc3[C@@H]3C[C@@H](O)CN3Cc3cccnc3)C2)s1	-16.6%
Cc1ccc(Cl)cc1-n1ncc2c(NCCc3ccccc3)ncnc21	i
C[S+](=O)([O-])N1CCC(Cn2ccc3c(N4CCOCC4)nc(-c4ccncc4)cc32)CC1	i
CC(CCc1ccccc1)NC(=O)c1noc(-c2ccc[nH]c2=O)n1 (stereo not given)	-25.8%
CCN(C(=O)Cn1c(C)cc2nc3n(c(=O)c21)CCCCC3)c1cccc(C)c1	i
COCCn1ncc(N2CCCC(CC(=O)NCc3ccc(F)cc3F)C2)cc1=O (stereo not given)	12.4%
Cc1cc(Cl)ccc1OCCN1CCN(CC2(O)CCCNC2)CC1 (stereo not given)	8.91µM*
COCc1nc(-c2ccc(OC3CN(C(=O)c4cc(C)n(C)n4)C3)cc2)no1	7.94µM*
CC(C)c1nc2ccc(C(=O)NCCCN3CCN(c4cccc(Cl)c4)CC3)cc2o1	-2.1%
CC(C)CCNC(=O)c1cnc2c(c1)N(C(=O)Cc1ccc(C(C)C)cc1)CCC2	i
Cc1noc(C2CC3(CCN(C(=O)CCC4CCCC4)CC3)CN2C)n1 (stereo not given)	4.47µM*
COCCNC(=O)C(NC(=O)c1ccccc1)C1CCN(C(=O)c2ccccc2OC)CC1 (stereo not given)	5.9%
CCn1cc(-c2ccncc2)cc1C(=O)NCc1cccc(F)c1	-0.4%
COC(=O)CNC(=O)N1CCC(OC2CCN(Cc3ccccc3)CC2)CC1	146.3%
CC1(c2ccccc2)N(Cc2ccccc2F)C(=O)OC12CCN(Cc1cccnc1N)CC2 (stereo not given)	-9.1%
CCNc1sc(S(C)(=O)=O)nc1S(=O)(=O)c1ccc(C)cc1	1.9%
O=C(c1cc(F)ccc1F)N1CCCN(CCc2ccccc2)c2ccccc21	i
SMILES	Pf Dd2 inh
COc1ccc(NC(=O)CN2C(=O)C(c3ccccc3)=NC23CCCCC3)cc1	i
COc1ccc(C2Cn3nnc(C(=O)N4CCC(C(=O)NCc5ccccc5F)CC4)c3CO2)cc1 (stereo not given)	11.3%
COc1ccc(C2C=C(c3ccc(F)cc3)Nc3nc(-c4ccc(Cl)cc4)nn32)cc1 (stereo not given)	1.12µM*
O=C1[C@@H]2C[C@@H](CN2Cc2nccs2)Oc2ccccc2N1CC1CC1	i
CN(CCc1ccccn1)[C@H]1[C@@H]2OC[C@@H](O2)[C@@H](NCc2ccc3c(c2)OCO3)[C@@H]1O	-9.2%[44.1 µM]
CCNC(=O)CCc1c(C)nn(-c2ccc(F)cc2)c1Oc1ccccc1C	i
Cc1noc2c(NC3CCN(C)CC3)cc(-c3ccccc3)nc12	i
O=C(Cc1ccsc1)NCc1nnc2ccc(-c3ccccc3)nn12	3.3%
COc1cccc(NC(=O)O[C@@H]2CC[C@]3(C)C(CC[C@@H](O)[C@H]3CC(=O)NCc3ccccc3OC)[C@]2(C)CO)c1 (stereo not given in full)	i
CCOc1ccc(-c2cn3c(n2)sc2cc(C(=O)N4CCCC(C)C4)ccc23)cc1 (stereo not given)	7.08µM*
Cc1noc(C)c1C(=O)N1CCC2(CC1)CC(NC(=O)NC(C)C)c1ccccc12 (stereo not given)	0.8%
CCC1CN(Cc2cn(-c3ccccc3C)nc2-c2ccc(OC)c(F)c2)CCO1 (stereo not given)	11.2µM*
COC(=O)[C@@H](CC(C)C)NC(=O)[C@@H]1C[C@@H](n2nnc(C(N)=O)c2C(N)=O)CCN1C(=O)c1cccn1C	-9.9%
O=C(COc1ccc(F)cc1)NC1CCN(c2cc(C(F)(F)F)ncn2)CC1	5.62µM*
CCn1cc(C(=O)N2CCN(c3ccc(C)cc3)C(C)C2)c(=O)c2cc(S(=O)(=O)N3CCCC3)ccc21 (stereo not given)	19.8%
Cc1c(C(=O)N2CCCCCC2)c(S(=O)(=O)N(Cc2ccccc2)C(C)(C)C)c(C)n1C	12.6µM*
O=C(O)CCCNC(=O)Cn1nc2c(cc1=O)CCCCC2	5.1%
COc1ccccc1C1CNC(=O)c2nc(CCN3CCC(C)CC3)[nH]c2C1 (stereo not given)	i
Cc1ccc(C(=O)N2CCc3sc(C(=O)O)cc3C2)cc1	17.7%
Cc1ccc(OCC(=O)c2ccc3c(c2)N(C(C)C(=O)NCC2CCCO2)C(=O)CO3)cc1C (stereo not given)	i
CCN1C(=O)CN(C(=O)c2cccnc2)CC12CCOCC2	-11.4%
c1ccc(-c2nnc3ccc(N4CCc5ccccc5C4)nn23)nc1	i
CC1=C[C@@H](CN2CCN(CCO)CC2)[C@H](C(C)C)C[C@H]1Cc1nnc(-c2ccc([N+](=O)[O-])cc2)o1	2.51µM*
